# RORg inh – ROR gamma (mouse) transcription inhibition. Potency, µM (top dose mostly 53.6 µM), for inactives: at the highest dose activity change, negative = inhibition, hits mostly inhibitors. P51450. hit rate 5.4% among 310,000. Drosophila S2 Gal4-RORgamma UAS-luciferase reporter, 20 h; also: nearly all actives have a fitted effect of over 60% in size
#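 Compounds are pin-transferred onto Drosophila Schneider cells expressing a copper-inducible Gal4–ROR gamma transactivation domain fusion. After 1 hr, copper sulfate is added to 700 uM final; luciferase is read 20 hr later.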
# ELG1 DNA repair – ELG1-dependent DNA repair inhibition; HEK293T ELG1-luciferase reporter, luminescence, 16 h; DNA damage induced by 5-fluorouridine; Potency, µM (titrated, usually from 46.1 µM), for inactives: top-dose activity change, negative = inhibition, hits mostly inhibitors; hit rate 2.3% among 330,000; also: nearly all actives have a fitted effect of over 55% in size
#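 Luminescence from the luciferase reporter, measured 30 min after ONE-Glo reagent at room temperature, was the read-out. Beforehand, 2,000 cells per well were exposed for 16 hr at 37 °C to 5-fluorouridine together with compound or vehicle.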
# DT40 TDP1 CPT – growth inhibition of DT40 Tdp1-/-;hTDP1 cells with camptothecin (screen for TDP1 inhibitors); chicken DT40 Tdp1-/-;hTDP1 cells + 20 nM CPT, ATP luminescence, 48 h; Potency, µM (top dose mostly 46.2 µM), for the others: at the highest dose activity change, negative = growth inhibition, usual class: inhibitors; hit rate 12% among 420,000; AID 686979; also: nearly all actives have a fitted effect of over 55% in size
#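 Cell growth measured by CellTiter-Glo luminescence after a minimum 48 h, 37 C compound exposure with 20 nM CPT in Tdp1-knockout DT40 cells stably expressing hTDP1, seeded 400/well; qHTS titration format.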
# DT40 TDP1 no CPT – qHTS for Inhibitors of human tyrosyl-DNA phosphodiesterase 1 (TDP1): qHTS in cells in absence of CPT; DT40 Tdp1-/- hTDP1 cells, no CPT, ATP luminescence, 48 h; AID 686978, 2013; hit rate 15% among 420,000; Potency, µM (titrated, usually from 46.2 µM), for the others: at the highest dose activity change, negative = growth inhibition, actives largely listed as inhibitors; also: nearly all actives have a fitted effect of over 55% in size
#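 Luminescent ATP content (CellTiter-Glo) served as the growth readout. Knockout chicken DT40 cells expressing human TDP1 were exposed to compounds without camptothecin for a minimum 48 hr at 37 °C.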
# 12-LOX inh – blocks human arachidonate 12S-lipoxygenase. AID 1671190. P18054. purified 12hLO, xylenol orange hydroperoxide absorbance. Potency, µM (doses to about 108 µM), for the others: top-dose activity change, negative = inhibition, most hits filed as inhibitors. hit rate 1.1% among 580,000
# Target sequence (P18054 whole entry, looked up): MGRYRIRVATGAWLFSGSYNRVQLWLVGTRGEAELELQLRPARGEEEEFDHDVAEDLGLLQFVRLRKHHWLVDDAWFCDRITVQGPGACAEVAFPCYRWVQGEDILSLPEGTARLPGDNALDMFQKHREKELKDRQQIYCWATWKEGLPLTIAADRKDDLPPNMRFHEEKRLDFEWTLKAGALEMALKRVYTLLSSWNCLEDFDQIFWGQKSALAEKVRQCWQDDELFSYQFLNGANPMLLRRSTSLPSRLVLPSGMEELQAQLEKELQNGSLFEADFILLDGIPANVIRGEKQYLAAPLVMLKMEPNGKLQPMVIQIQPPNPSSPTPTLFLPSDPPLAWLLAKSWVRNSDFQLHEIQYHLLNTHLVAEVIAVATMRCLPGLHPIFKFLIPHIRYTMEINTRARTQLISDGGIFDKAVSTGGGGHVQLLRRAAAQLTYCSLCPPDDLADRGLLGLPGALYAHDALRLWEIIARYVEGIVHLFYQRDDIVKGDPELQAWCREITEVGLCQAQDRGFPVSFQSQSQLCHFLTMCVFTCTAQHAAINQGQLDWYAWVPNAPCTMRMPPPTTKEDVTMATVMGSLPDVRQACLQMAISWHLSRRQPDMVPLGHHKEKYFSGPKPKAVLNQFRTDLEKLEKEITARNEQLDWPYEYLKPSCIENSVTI
#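 Hydroperoxide product was detected by ferrous iron/xylenol orange as the 573 to 405 nm absorbance ratio. Arachidonic acid at 40 uM (final) was turned over for 30 min at room temperature by 150 nM human 12hLO, pH 7.0 Hepes buffer, after 15 min compound preincubation.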
# VP16 counter – inhibits Gal4-VP16 luciferase reporter, ROR gamma counter-screen. Drosophila S2 Gal4-VP16 UAS-luciferase, luminescence, 20 h. hit rate 3.5% among 310,000. Potency, µM (titrated, usually from 53.6 µM), without a hit: top-dose activity, negative = inhibition, most hits filed as inhibitors;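 also: Gal4-VP16 expression switched on by copper sulfate through the metallothionein promoter; nearly all actives have a fitted effect of over 50% in size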
# * marks the source's active call; other numbers are inactive results; ? = inconclusive; . = no result given. Hits are enriched below; roughly 15% of the tested compounds scored in any of these assays. Calls follow the shape of the dose curve; as a rule, active = well fitted curve in the direction sought with a large enough effect; inconclusive = small, poorly fitted or top-dose-only effect, or another doubt; inactive = no such curve, though single readings can be large; an effect the other way counts as inactive or inconclusive. % is scaled to controls: 0 for no effect and ±100 for the full control effect; potency is read from the fitted curve at half-maximal effect.
SMILES,RORg inh,ELG1 DNA repair,DT40 TDP1 CPT,DT40 TDP1 no CPT,12-LOX inh,VP16 counter
Cc1cc(C)cc(N2C(=O)CS(=O)(=O)C23C(=O)N(Cc2ccc(F)cc2)c2ccc(C)cc23)c1 (configuration not stated),.,.,18.4µM*,20.6µM*,?,.
COc1ccc(C(=O)CSc2nnc3ccccn23)cc1OC,20.1%,?,-1.3%,-0.1%,-1.2%,21.6%
CSc1cccc(NC(=O)CN(C)S(=O)(=O)c2ccc3c(c2)CCCN3C(C)=O)c1,.,.,?,25.9µM*,0.9%,.
O=C(O)C(c1c[nH]c2ccc(Cl)cc12)N1CCN(Cc2cccnc2)CC1 (configuration not stated),.,.,.,.,1.7%,.
COc1cc(CN2CCN(C(c3ccccc3)c3ccccc3)CC2)cc(OC)c1OC,0.7%,?,8.2µM*,3.26µM*,?,11.6%
O=C(N/N=C/C=C/c1ccccc1)c1n[nH]c2c1CCC2,8.9%,?,1.64µM*,0.82µM*,491.6%,-25.4%
O=C1Nc2ccccc2CCC1n1nc(-c2ccccc2F)ccc1=O (configuration not stated),.,.,.,.,1.0%,.
c1ccc(CNc2cc(-c3cc(N4CCCCC4)ncn3)c3cc[nH]c3n2)nc1,.,.,.,.,46.9%,.
O=[N+]([O-])c1ccccc1/C=N/Nc1nnc(-c2ccccc2)c(-c2ccccc2)n1,3.16µM*,-13.4%,2.06µM*,1.64µM*,29.6%,3.16µM*
Cn1ccnc1C(=O)N1CCC(N2C[C@H](O)C[C@H]2C(=O)NC2CCCCC2)CC1,.,.,.,.,29.9%,.
CCCCN(CC)CCCNC(=O)c1cc2c(-c3ccc(OC)c(OC)c3)nn(C)c2s1,-34.7%,23.3%,?,?,0.0%,0.1%
O=C(CCc1ncc(-c2c(F)cccc2F)o1)N1CCN(c2ccc(F)cc2)CC1,.,.,.,.,5.7%,.
COc1ccc(OC)c(NS(=O)(=O)c2ccc(N3CCCC3=O)cc2)c1,0.8%,?,0.517µM*,0.366µM*,0.0%,-3.7%
CN(c1ccccc1)S(=O)(=O)c1cccc(C(=O)Nc2ncn[nH]2)c1,8.91µM*,-3.7%,-17.0%,6.9%,23.9%,?
S=c1[nH]nc(-c2ccccn2)n1/N=C/c1ccccc1,?,-1.3%,0.8%,-8.2%,?,-3.2%
COc1ccc(O)c(-c2nc(N)nc(N)n2)c1,.,-1.0%,16.4µM*,18.4µM*,6.3%,.
CC(C)NC(=O)N1CCC2(CC1)CC(N(C)Cc1ccccc1)CCO2 (configuration not stated),.,.,.,.,9.9%,.
CCOc1cc(C2C(C(=O)OC)=C(C)NC3=C2C(=O)c2ccccc23)cc(Cl)c1O (configuration not stated),.,.,?,18.4µM*,3.2%,.
Cc1ccc(C(=O)NC(=S)NCc2ccccc2)cc1,10µM*,3.8%,-28.4%,-4.1%,10µM*,12.6µM*
Fc1ccc(N2CCN(Cc3c[nH]c4ccccc34)CC2)cc1,-16.5%,?,.,.,.,6.0%
CC(C)C1C(=O)N(Cc2cn(CCC3OCCO3)nn2)CCS(=O)(=O)N1Cc1ccc(-c2cccc(N(C)C)c2)cc1 (configuration not stated),.,.,-19.9%,?,1.2%,.
CCn1ccc(=N)cc1,4.6%,4.9%,-18.4%,4.3%,0.0%,15.8µM*
COc1ccc(CCC(=O)NCCc2csc(-c3ccc(F)cc3)n2)cc1,.,.,?,?,2.0%,.
O=C(NCCCNc1ccc(C(F)(F)F)cc1[N+](=O)[O-])c1cc(F)c(F)cc1Cl,?,?,?,18.4µM*,0.0%,-23.5%
O=c1oc2ccccc2c(NC2CCCC2)c1NS(=O)(=O)c1cccs1,.,.,.,.,2.7%,.
SMILES,RORg inh,ELG1 DNA repair,DT40 TDP1 CPT,DT40 TDP1 no CPT,12-LOX inh,VP16 counter
CC(=O)c1cccc(OCC(=O)c2cc(C)n(-c3cc(C)on3)c2C)c1,?,?,17.8µM*,17.8µM*,0.0%,?
O=C(Cc1cccc(C(F)(F)F)c1)N1CCCc2ncc(C(=O)N3CCCC[C@@H]3c3ccccc3)cc21,.,.,.,.,5.9%,.
CCOc1ccc(NC(=O)CC2C(=O)N(CC)C(=S)N2CCN2CCOCC2)cc1 (configuration not stated),?,-1.5%,?,?,-1.6%,-4.1%
COc1cc(OC)cc(C(=O)NC(C)CNc2ccc(Cl)cc2[N+](=O)[O-])c1 (configuration not stated),16.5%,?,?,8.2µM*,-5.0%,3.1%
C=CCC[C@H](Cc1ccc(F)cc1)C(=O)OC[C@H](Cc1c[nH]c2ccccc12)NC(=O)[C@H](CC=C)CC(=O)N(CCO)Cc1ccccc1,.,20.6µM*,?,25.9µM*,-11.4%,.
COc1ccc(-c2nn(-c3ccccc3)cc2C2NC(=O)NC(C)=C2C(=O)OC(C)C)cc1OC (configuration not stated),.,.,-3.0%,1.8%,-18.8%,.
C=Cc1ccc(N=Cc2ccc(N(C)C)cc2)cc1,.,.,-4.3%,-28.3%,.,.
CC1CCCC(NC(=O)NC(=O)CCl)C1C (configuration not stated),3.16µM*,20.6µM*,3.66µM*,3.66µM*,-5.6%,5.01µM*
COc1ccccc1C1NC(=O)NC(C)=C1C(=O)OCc1ccccc1 (configuration not stated),0.6%,-1.8%,-18.9%,?,0.0%,-0.3%
CC(C)CCN(C)[C@H]1C[C@H]2c3[nH]c4ccccc4c3CCN2C[C@H]1[C@H](C)O,.,.,.,.,13.9%,.
CCOC(=O)C(NC(=O)NCc1ccccc1)(OCC)C(F)(F)F (configuration not stated),-15.2%,-32.6%,?,23.1µM*,-14.1%,-16.5%
CCCCCS(=O)(=O)c1oc(-c2cccs2)nc1S(=O)(=O)c1ccc(C)cc1,.,.,4.61µM*,3.66µM*,?,.
COc1ccc(C2c3ccc4ccccc4c3Oc3ncn(CCCO)c(=N)c32)cc1 (configuration not stated),3.98µM*,?,?,?,?,-26.1%
COc1ccc(CN(C)S(=O)(=O)c2ccc3c(c2)OCCCO3)cc1,.,.,.,.,3.9%,.
CC1(C)CC2CC(C)(CN2S(=O)(=O)c2ccccc2[N+](=O)[O-])C1 (configuration not stated),.,?,20.6µM*,20.6µM*,365.0%,.
COc1ccc(CC(=O)Nc2sc3c(c2C(N)=O)CCCC3)cc1,?,?,13.9%,?,0.9%,14.7%
CCn1c(-c2cc3c(C(F)(F)F)nn(C)c3s2)n[nH]c1=S,?,8.0%,-6.9%,-2.5%,10µM*,-8.0%
Cc1ccc(CNC(=O)c2ccc3c(=O)n4c(-c5ccc(C)cc5)csc4nc3c2)cc1,15.1%,2.7%,7.31µM*,9.2µM*,-19.6%,-1.5%

# Source: PubChem BioAssay (National Center for Advancing Translational Sciences (NCATS))
